15 compounds from PubChem BioAssay can be followed below.

For experiment [1], the system named is TRPC4 beta (transient receptor potential cation channel C4), mouse. Kind of experiment: activators of mouse TRPC4 channel, confirmation, cell-based, Fluo4 calcium, HEK293 TRPC4beta/mu-opioid, duplicates, 10 µM (AID 2426;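 active = fluorescence ratio normalized to control raised more than 50% in primary screen plus both repeat runs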). The settings on record: Fluo4 calcium fluorescence, at 10 µM; active compounds read high.
Experiment [2] concerns transient receptor potential cation channel C4 beta (TRPC4), mouse. Kind of experiment: activators of mouse TRPC4 channel, confirmation, cell-based, second round, Fluo4, HEK293 TRPC4beta/mu-opioid, 1 µM (AID 2461;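 active = primary screen active and over 50% activation in each of two duplicate runs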). As to conditions: Fluo4 calcium fluorescence, at 1 µM; active compounds read high.
The subject of experiment [3] is TRPC4 (transient receptor potential cation channel C4 beta), mouse. Kind of experiment: positive allosteric modulators of mouse TRPC4, confirmation, cell-based, second round, Fluo-4, HEK293 TRPC4beta/mu-opioid, 1 µM (AID 2554;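 active = primary screen hit whose fluorescence ratio, in both repeats, exceeds the weak agonist control mean by 3 SD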). As to conditions: DAMGO EC20, Fluo-4 calcium flux, at 1 µM; active compounds read high. On the technique in general: Calcium flux is commonly read through the fluorescence of an indicator in the cells.

Experiment [4] relates to TRPC4 beta (transient receptor potential cation channel C4), mouse. Kind of experiment: positive allosteric modulators of mouse TRPC4, confirmation, cell-based, Fluo-4, HEK293 TRPC4beta/mu-opioid (AID 2555;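 active = primary screen hit whose calcium fluorescence ratio, in both repeats, exceeds the weak agonist control mean by 3 SD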). As to conditions: DAMGO EC20, Fluo-4 calcium flux, at 10 µM; active compounds read high.
In experiment [5] the target is Short transient receptor potential channel 4 (Mus musculus) (UniProt Q9QUQ5). Kind of experiment: inhibitors of mouse TRPC4 channel, confirmation, cell-based, Fluo4, HEK293 TRPC4beta/mu-opioid (AID 2636;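 active = calcium signal cut by more than 3 SD below the full-agonist control yet still positive, in both repeats and the earlier primary screen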). The settings on record: DAMGO, Fluo4 calcium flux, at 10 µM; active compounds read high.
Experiment [6] has the same target. Kind of experiment: inhibitors of mouse TRPC4 channel, confirmation, cell-based, second round, Fluo4, HEK293 TRPC4beta/mu-opioid, 1 µM (AID 2637;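 active = calcium signal ratio cut to more than 3 SD under the fully stimulated control mean yet still positive, in both repeats and the primary screen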;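 as to inhibition: percent of integrated ratio relative to wells lacking test compound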). As to conditions: Fluo4 calcium flux, DAMGO, at 1 µM; active compounds read high.
Experiment [7] has the same target. Kind of experiment: mouse TRPC4 channel activators, dose response, cell-based, HEK293 TRPC4/mu-opioid, Fluo-4 calcium (AID 434937;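 active = primary screen activator hit with a dose response curve and TRPC4 channel activation at any tested dose; inactive = no activation, no dose response, or not a primary hit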).
Experiment [8] shares this target. Kind of experiment: TRPC4 positive allosteric modulators, dose response, cell-based, HEK293 TRPC4/mu-opioid, Fluo-4 calcium, EC20 DAMGO (AID 434941).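 Also: calcium entry triggered by an EC20 dose of DAMGO at the co-expressed mu-opioid receptor.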
Experiment [9] has as its target Short transient receptor potential channel 6 (Mus musculus) (UniProt Q61143). Kind of experiment: inhibition of mouse TRPC6 channel, confirmation, selectivity assay for TRPC4 inhibitor project, cell-based, HEK293, membrane potential dye, duplicate (AID 434948;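 active = active in primary screen and both duplicates, each dropping signal beyond three positive-control SD with fluorescence still positive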). As to conditions: HEK293 TRPC6, membrane potential dye fluorescence, at 10 µM, stimulated with maximal-effect acetylcholine; active compounds read high.

Experiment [10] has the same target. Kind of experiment: activation of mouse TRPC6 channel, confirmation, selectivity assay for TRPC4 activator project, cell-based, HEK293, membrane potential dye, duplicate (AID 434950;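 active = membrane potential signal rise above negative control mean plus 3 SD in both duplicates, also active in the earlier TRPC4 screen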). The settings on record: HEK293 TRPC6, membrane potential fluorescence, at 10 µM; active compounds read high.
For experiment [11] the target is unchanged. Kind of experiment: TRPC6 potentiation by TRPC4 potentiator hits, confirmation, selectivity assay for TRPC4 potentiator project, HEK293 cells, membrane potential dye, duplicate (AID 434952;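 active = compound raising the membrane signal above positive-control mean plus 3 SD in both repeats, and a primary screen hit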). As to conditions: HEK293 TRPC6, membrane potential dye fluorescence, at 10 µM, maximal acetylcholine added after compound; active compounds read high.
Experiment [12] addresses Short transient receptor potential channel 4 (Mus musculus) (UniProt Q9QUQ5). Kind of experiment: calcium flux activators in TRPC4/5HT1a cells, counter-screen for TRPC4 activator project, cell-based, second counter screen, HEK293 TRPC4/5HT1a, Fluo-4 (AID 434977;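 active = calcium signal rise above buffer-control mean plus 5 SD in both duplicates, and also a hit in the primary screen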). As to conditions: Fluo-4 calcium flux, at 10 µM; active compounds read high.
A short description of experiment [13]: calcium flux inhibitors in TRPC4/5HT1a cells, confirmation, counter-screen for TRPC4 inhibitor project, cell-based, second counter screen, HEK293 TRPC4/5HT1a, Fluo-4 (AID 434978;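 active = primary screen active whose calcium signal fell more than 3 SD beyond the full-serotonin control mean in both duplicate plates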;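 as to outcome: serotonin given first at submaximal then at maximal dose after compound preincubation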). As to conditions: Fluo-4 calcium flux, at 10 µM, serotonin added to trigger calcium flux; active compounds read high.
The subject of experiment [14] is TRPC4 (mouse), co-expressed with 5HT1a in HEK293. Kind of experiment: calcium flux potentiators in TRPC4/5HT1a cells, confirmation, counter-screen for TRPC4 potentiator project, cell-based, second counter screen, HEK293 TRPC4/5HT1a, Fluo-4 (AID 434979;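 active = signal rise over 3 SD above mean of control wells given weak agonist, in both repeats and first screen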). The settings on record: Fluo-4 calcium flux, at 10 µM, serotonin added at its EC20 dose; active compounds read high.
Experiment [15] is described as follows: calcium flux activation in mu-opioid HEK293 cells, confirmation, counter-screen for TRPC4 activator project, cell-based, HEK293 mu-opioid receptor line (AID 449723;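 active = hit in primary screen, with calcium signal over 5 SD above buffer well mean in both duplicates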;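 also: counter screen cells carry the mu-opioid receptor alone and lack TRPC4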). As to conditions: Fluo-4 calcium fluorescence, at 10 µM; active compounds read high.
A short description of experiment [16]: calcium flux enhancement in mu-opioid HEK293 cells, confirmation, counter-screen for TRPC4 allosteric potentiator project, cell-based, HEK293 mu-opioid receptor line (AID 449724;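 active = calcium signal rise more than 3 SD above the low-dose agonist control mean, in both duplicate plates and the primary screen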;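 also: HEK293 cells carrying mu-opioid receptor only with no TRPC4 channel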). The settings on record: Fluo-4 calcium flux, at 10 µM, compound added before EC20 DAMGO stimulus; active compounds read high.

For part of these data: Measured potencies and affinities stand elsewhere. Active and inactive are the calls of the source.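 The calls were made as follows, unless noted: active = earlier screen potentiator hit that boosts the TRPC4 ion channel at some dose, with a dose response; inactive = no potentiation, no dose response, or not a prior hit.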

Chain of Short transient receptor potential channel 4 (Mus musculus) (Q9QUQ5 whole entry, looked up): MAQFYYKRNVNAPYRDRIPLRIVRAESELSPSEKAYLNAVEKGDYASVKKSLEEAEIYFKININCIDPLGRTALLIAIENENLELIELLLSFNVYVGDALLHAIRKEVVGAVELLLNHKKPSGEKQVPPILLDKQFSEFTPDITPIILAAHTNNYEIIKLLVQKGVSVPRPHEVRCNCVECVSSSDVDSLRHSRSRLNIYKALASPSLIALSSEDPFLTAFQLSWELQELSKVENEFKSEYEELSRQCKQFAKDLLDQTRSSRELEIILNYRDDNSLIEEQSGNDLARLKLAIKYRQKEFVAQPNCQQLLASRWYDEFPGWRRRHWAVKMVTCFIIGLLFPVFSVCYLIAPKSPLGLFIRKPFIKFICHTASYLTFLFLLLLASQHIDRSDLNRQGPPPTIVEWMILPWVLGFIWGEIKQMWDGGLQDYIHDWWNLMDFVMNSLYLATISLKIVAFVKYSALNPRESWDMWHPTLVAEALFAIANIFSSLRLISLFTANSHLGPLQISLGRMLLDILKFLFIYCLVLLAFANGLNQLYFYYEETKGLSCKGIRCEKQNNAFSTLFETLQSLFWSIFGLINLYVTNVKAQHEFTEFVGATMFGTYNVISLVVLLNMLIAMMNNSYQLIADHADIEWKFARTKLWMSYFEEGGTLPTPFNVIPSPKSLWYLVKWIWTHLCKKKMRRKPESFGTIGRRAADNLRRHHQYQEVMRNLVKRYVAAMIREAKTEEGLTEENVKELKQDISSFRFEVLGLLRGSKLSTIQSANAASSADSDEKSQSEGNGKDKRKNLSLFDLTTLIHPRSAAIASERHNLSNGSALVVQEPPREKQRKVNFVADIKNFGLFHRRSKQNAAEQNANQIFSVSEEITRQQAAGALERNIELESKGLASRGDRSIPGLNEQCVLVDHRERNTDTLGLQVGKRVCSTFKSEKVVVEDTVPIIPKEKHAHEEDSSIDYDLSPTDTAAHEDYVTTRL
Chain of Short transient receptor potential channel 6 (Mus musculus) (Q61143 whole entry, looked up): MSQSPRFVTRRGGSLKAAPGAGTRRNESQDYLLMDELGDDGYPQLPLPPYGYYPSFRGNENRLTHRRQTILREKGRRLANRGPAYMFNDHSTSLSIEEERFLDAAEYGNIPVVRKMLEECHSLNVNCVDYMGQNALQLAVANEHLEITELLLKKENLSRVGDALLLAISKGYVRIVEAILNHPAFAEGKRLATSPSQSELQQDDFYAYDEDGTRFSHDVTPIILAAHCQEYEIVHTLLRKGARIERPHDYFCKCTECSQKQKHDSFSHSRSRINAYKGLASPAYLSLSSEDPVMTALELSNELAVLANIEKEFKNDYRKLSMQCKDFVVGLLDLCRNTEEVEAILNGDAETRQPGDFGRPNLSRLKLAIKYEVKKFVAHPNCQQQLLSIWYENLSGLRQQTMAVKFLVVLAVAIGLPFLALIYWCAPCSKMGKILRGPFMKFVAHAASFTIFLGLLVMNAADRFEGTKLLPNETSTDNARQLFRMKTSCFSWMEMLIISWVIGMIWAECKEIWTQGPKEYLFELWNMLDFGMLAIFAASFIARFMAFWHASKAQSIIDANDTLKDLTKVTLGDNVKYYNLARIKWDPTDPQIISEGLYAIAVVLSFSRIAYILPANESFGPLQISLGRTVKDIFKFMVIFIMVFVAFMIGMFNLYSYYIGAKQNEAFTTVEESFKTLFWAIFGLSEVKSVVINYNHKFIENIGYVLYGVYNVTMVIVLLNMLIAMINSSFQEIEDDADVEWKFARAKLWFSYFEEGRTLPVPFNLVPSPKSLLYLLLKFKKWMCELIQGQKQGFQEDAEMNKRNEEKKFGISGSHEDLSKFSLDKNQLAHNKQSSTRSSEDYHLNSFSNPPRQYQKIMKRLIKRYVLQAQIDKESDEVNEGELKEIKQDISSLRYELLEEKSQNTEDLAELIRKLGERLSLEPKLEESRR

The inhibition is the relative decrease from the control value, in per cent. With `CN1CCN(c2ccc(NC(=O)c3ccc(Br)o3)cc2)CC1`, the outcome in experiment [1], in [2], in [3], in experiment [4], in [7] and in experiment [8] was inactive. The compound was called inactive in experiment [9], in [10], in experiment [11], in experiment [12], in experiment [13] and in experiment [14]. The result in experiment [15] and in [16] was inactive. Further, the inhibition was 91% (active) in [5] and 46% (active) in [6].
For `Cc1ccc(N(C(=O)c2snc(C(N)=O)c2N)C(C(=O)NCC2CCCO2)c2ccc(C)o2)c(C)c1` (stereo not given), the outcome in experiment [1], in experiment [2], in experiment [3], in [4], in [6] and in experiment [7] was inactive. For the same compound, the outcome in experiment [8], in experiment [9], in [10], in experiment [11], in experiment [12] and in experiment [14] was inactive. The result in experiment [15] and in experiment [16] was inactive. Besides, the inhibition was 75% (active) in [5] and 34% (active) in experiment [13].
As to `O=C(c1cccc(C(=O)N2CCN(c3ccccc3)CC2)c1)N1CCN(c2ccccc2)CC1`, the outcome in [1], in experiment [2], in experiment [3], in [4], in experiment [7] and in [8] was inactive. Also, the call in [9], in [10], in experiment [11], in experiment [12], in [14] and in [15] was inactive. Also, the result in experiment [16] was inactive. The inhibition in [5] is 92% (active); in experiment [6], 46% (active); in experiment [13] it was 26.9% (active).
As for `C/C(CC(=O)N(C(C)C)C(C)C)=N\NC(=O)COc1ccc(Cl)cc1Cl`, the result in experiment [1], in experiment [2], in experiment [3], in experiment [4], in experiment [6] and in [7] was inactive. In addition, the outcome in experiment [8], in [9], in [10], in [11], in [12] and in experiment [13] was inactive. In addition, the result in experiment [14], in experiment [15] and in experiment [16] was inactive. In [5], the inhibition was 83% (active).
On to `CCC(C)NC(C(=O)Nc1ccc(Cl)c([N+](=O)[O-])c1)c1ccccc1` (stereo not given), for which the outcome in experiment [1], in experiment [2], in experiment [3], in experiment [4], in [6] and in experiment [7] was inactive. Further, the result in experiment [8], in experiment [9], in [10], in experiment [11], in experiment [12] and in experiment [13] was inactive. In addition, the result in [14], in experiment [15] and in experiment [16] was inactive. Also, the inhibition in [5] is 73% (active).
As for `Cc1cc(-c2cn3ccccc3n2)c(C)n1-c1ccccc1`, the result in experiment [1], in experiment [2], in experiment [3], in [4], in experiment [7] and in experiment [8] was inactive. In addition, the result in experiment [9], in experiment [10], in experiment [11], in experiment [12], in experiment [13] and in [14] was inactive. Further, the result in [15] and in experiment [16] was inactive. Besides, the inhibition in experiment [5] is 101% (active); in experiment [6], 40% (active).
On to `OCC1(CCc2ccccc2)CCN(Cc2ccc3nsnc3c2)CC1`, for which the result in experiment [1], in experiment [2], in [3], in experiment [4], in [6] and in experiment [7] was inactive. The result in experiment [8], in [9], in [10], in experiment [11], in experiment [12] and in experiment [13] was inactive. In addition, the result in experiment [14], in [15] and in experiment [16] was inactive. Besides, in experiment [5], the inhibition was 83% (active).
On to `CC1CCc2nc(NC(=O)CN3CCN(Cc4ccc5c(c4)OCO5)CC3)sc2C1` (stereo not given), for which the outcome in [1], in experiment [2], in experiment [3], in [4], in [6] and in [7] was inactive. In addition, the outcome in experiment [8], in experiment [9], in [10], in experiment [11], in experiment [12] and in experiment [14] was inactive. Besides, the result in experiment [15] and in experiment [16] was inactive. For the same compound, the inhibition in experiment [5] is 77% (active); in [13], 28.7% (active).
For the compound `COc1ccc(C(Nc2ccccn2)c2c(NC(=O)c3ccco3)sc(C)c2C)cc1OC` (stereo not given), the outcome in [1], in experiment [2], in [3], in experiment [4], in experiment [7] and in experiment [8] was inactive. Besides, the compound was classed as inactive in [9], in [10], in experiment [11], in experiment [12], in experiment [13] and in [14]. The outcome in [15] and in experiment [16] was inactive. Further, the values for the inhibition in experiment [5] and in [6] were 78% (active) and 38% (active), respectively.
`CC1CCCN(CCCN2C(=O)C3C(C(=O)Nc4ccc(Cl)cc4)C4C=CC3(O4)C2C(=O)NC2CCCCC2)C1` (stereo not given): the result in [1], in experiment [2], in experiment [3], in [4], in experiment [7] and in experiment [8] was inactive. Moreover, the outcome in experiment [9], in [10], in experiment [11], in [12], in experiment [14] and in [15] was inactive. In addition, the result in [16] was inactive. For the same compound, the inhibition was 97% (active) in experiment [5], 63% (active) in [6] and 26.1% (active) in [13].
As to `CCOc1ccccc1CN1CCN(Cc2cccc3nonc23)CC1CCO` (stereo not given), the outcome in [1], in [2], in experiment [3], in experiment [4], in experiment [5] and in [6] was inactive. In addition, the result in experiment [7], in [8], in [9], in [10], in experiment [11] and in [12] was inactive. Moreover, the outcome in [13], in experiment [14], in experiment [15] and in experiment [16] was inactive.
In the case of `COc1ccc(/C=C2\SC(=S)N(C(Cc3ccccc3)C(=O)O)C2=O)cc1` (stereo not given), the result in experiment [1], in experiment [2], in [3], in experiment [4], in experiment [6] and in experiment [7] was inactive. Moreover, the outcome in experiment [8], in experiment [9], in [10], in experiment [11], in experiment [12] and in experiment [14] was inactive. Moreover, the outcome in [15] and in experiment [16] was inactive. The inhibition is 88% (active) in experiment [5] and 32.2% (active) in experiment [13].
Turning to `CCOc1ccc(NC(=O)c2c[nH]n3c(=O)cc(C4CCN(C(=O)OC(C)(C)C)CC4)nc23)cc1`, the outcome in experiment [1], in experiment [2], in [3], in experiment [4], in experiment [6] and in [7] was inactive. Moreover, the outcome in [8], in [9], in experiment [10], in experiment [11], in [12] and in experiment [14] was inactive. The result in [15] and in experiment [16] was inactive. The inhibition was 50% (active) in experiment [5] and 43.4% (active) in [13].
For the compound `CCc1cc(C(c2cccc(OC)c2)N2CCOCC2)c(NC(=O)c2ccccc2)s1` (stereo not given), the outcome in experiment [1], in experiment [2], in experiment [3], in experiment [4], in experiment [6] and in experiment [7] was inactive. In addition, the outcome in experiment [8], in experiment [9], in experiment [10], in experiment [11], in experiment [12] and in experiment [14] was inactive. Further, the result in experiment [15] and in experiment [16] was inactive. Moreover, the values for the inhibition in experiment [5] and in experiment [13] were 62% (active) and 28% (active), respectively.
Regarding `NS(=O)(=O)c1ccc(CCNCc2ccccc2OCc2ccc(Cl)cc2)cc1`, the result in experiment [1], in [2], in experiment [3], in experiment [4], in experiment [7] and in experiment [8] was inactive. Further, the compound was called inactive in experiment [9], in experiment [10], in [11], in experiment [12], in experiment [14] and in [15]. Also, the outcome in experiment [16] was inactive. Besides, the inhibition is 87% (active) in [5], 54% (active) in experiment [6] and 31.3% (active) in experiment [13].
